Screening data as filed in PubChem BioAssay.
Vaccinia Venus: vaccinia inhibition (Venus reporter) | Vaccinia virus Venus reporter expression, fluorescence | Potency, µM (doses to about 36.5 µM), without a hit: top-dose activity change, negative = inhibition, usual class: inhibitors | actives 0.46% (n = 330,000) | AID 720580; calls by dose curve; tested in A549 cells; also: nearly all actives have a fitted effect of over 30% in size
AmpC inh no detg: inhibitors of E. coli AmpC beta-lactamase without detergent. P00811. AmpC nitrocefin hydrolysis, absorbance 480 nm, 0.0001% Triton. Potency, µM (top dose mostly 57.1 µM), for the others: at the highest dose activity change, negative = inhibition, hits mostly inhibitors. actives 0.52% (n = 330,000). AID 485341;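 also: plate controls were no compound for no effect and no enzyme for full effect; nearly all actives have a fitted effect of over 20% in size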
Target sequence (P00811 whole entry, looked up): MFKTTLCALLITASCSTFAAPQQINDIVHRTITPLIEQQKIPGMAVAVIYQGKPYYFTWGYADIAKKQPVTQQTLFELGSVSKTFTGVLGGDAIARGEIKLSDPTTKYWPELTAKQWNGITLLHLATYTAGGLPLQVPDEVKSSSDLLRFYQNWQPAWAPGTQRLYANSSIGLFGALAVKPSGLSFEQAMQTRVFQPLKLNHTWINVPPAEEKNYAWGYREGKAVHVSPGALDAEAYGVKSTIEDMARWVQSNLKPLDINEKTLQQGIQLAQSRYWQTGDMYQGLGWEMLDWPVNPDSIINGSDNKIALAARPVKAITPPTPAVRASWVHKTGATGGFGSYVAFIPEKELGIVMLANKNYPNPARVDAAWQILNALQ
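20 mM phosphate pH 7.0 + 0.01% (detergent screen) or 0.0001% Triton X-100; 5.3 nM AmpC reagent; cpd preinc 15 min RT; nitrocefin (800 uM stock) to start; A480 q20 s × 4 min; Activity was normalised to no-enzyme and no-compound control wells.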
AmpC detergent: inhibitors of E. coli AmpC beta-lactamase with detergent | P00811 | AmpC hydrolysis of nitrocefin, absorbance 480 nm, 0.01% Triton | Potency, µM (doses to about 114 µM), for inactives: top-dose activity change, negative = inhibition, usual class: inhibitors | actives 0.041% (n = 370,000);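 also: 0% = no-compound wells and -100% = no-enzyme wells; nearly all actives have a fitted effect of over 25% in size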
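AmpC (5.3 nM in the dispensed reagent) in 20 mM phosphate pH 7.0 with 0.01% (detergent screen) or 0.0001% Triton X-100 was preincubated with compounds for 15 min at room temperature. Nitrocefin was then added from an 800 uM solution, and hydrolysis was followed at 480 nm.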
Vaccinia mCherry: inhibitors of vaccinia virus infection (mCherry reporter signal) | Vaccinia virus mCherry reporter infection, fluorescence | Potency, µM (series often up to 36.5 µM), for the others: at the top dose activity change, negative = inhibition, hits mostly inhibitors | actives 0.63% (n = 310,000); calls by dose curve; tested in A549 cells; also: nearly all actives have a fitted effect of over 35% in size
Numbers without * were called inactive; i = inactive; ? = inconclusive; / = no result given; [ ] = remark or other dose. In the library only some 1.1% were active in any assay of this set; here they are far more common. Unless noted, calls follow the shape of the dose curve; as a rule, active = well fitted curve in the direction sought with a large enough effect; inconclusive = small, poorly fitted or top-dose-only effect, or another doubt; inactive = no such curve, though single readings can be large; an effect the other way counts as inactive or inconclusive. Unless noted, % is scaled to controls: 0 for no effect and ±100 for the full control effect; potency is read from the fitted curve at half-maximal effect.

SMILES | Vaccinia Venus | AmpC inh no detg | AmpC detergent | Vaccinia mCherry
COc1ccc(C2C(C#N)=C(C)NC3=C2C(=O)c2ccccc23)cc1 (stereo unspecified) | 7% | -33% | -11% | 2%
CC(=O)c1ccc(NC(=O)c2ccc(S(=O)(=O)N3CCCC3)cc2)cc1 | -10% | -39% | -4% | -15%
COc1cc(/C=C/C(C)=NNc2ccccc2)ccc1O | -21% | / | / | 3.5µM*
Cc1ncc2c(c1CNC(=O)c1ccc3c(c1)OCO3)CCN(C(=O)c1scc3c1CCCC3)C2 | 9% | / | / | -10%
COc1cccc(C(=O)NCCS(=O)(=O)NCc2ccc3c(c2)OCO3)c1 | -11% | 35µM* | ? | -5%
ON=C1c2cc(OCCN3CCCCC3)ccc2-c2ccc(OCCN3CCCCC3)cc21 | 8.9µM* | -4% | -2% | ?
Cc1nn(-c2ccc(F)cc2)c2nc(N)c(C#N)c(-c3ccc(O)c(O)c3)c12 | ? | 14µM* | 2% | ?
Cc1cc(C(C)(C)CC(C)(C)C)ccc1OCCOCC[N+](C)(C)Cc1ccccc1 | 10µM* | 262% | ? | 10µM*
CC(C)(CNC(=O)C1CCN(S(=O)(=O)c2cc([N+](=O)[O-])ccc2Cl)CC1)N1CCOCC1 | ? | 31% | -12% | 14µM*
CCN(CC)c1ccc(/C=N/NC(=O)c2ccco2)c(O)c1 | / | -41% | -10% | /
COC(=O)c1ccc(CN2CCC3(CCC(CNC(=O)c4ccco4)O3)CC2)cc1 (stereo unspecified) | -19% | / | / | -2%
CC(C)C[C@H](NC(=O)OC(C)(C)C)c1nnc(SCc2ccccc2)o1 | / | 25% | -1% | /
O=C(CCN1C(=O)S/C(=C\c2cccs2)C1=O)NC1=NCCS1 | -18% | 22µM* | -3% | -15%
CC(C)CC(=NNC(=O)c1ccncc1)c1cc(Cl)ccc1O | ? | / | / | 5.6µM*
CCc1nc2cc(C(=O)N3CCC[C@H]3C(=O)OC)cc(NC(=O)c3ccccc3OC)c2n1C | -26% | / | / | i
COC(=O)CC1(c2cccc3ccccc23)C(=O)c2ccccc2C1=O | 2.8µM* | -16% | ? | /
COc1ccc(-c2cc(C(=O)N/N=C/c3sccc3C)c3ccccc3n2)c(OC)c1 | -20% | 27% | -10% | 28µM*
CC(C)(C)NC(=O)CCN(/N=C/c1ccc([N+](=O)[O-])o1)C1=NS(=O)(=O)c2ccccc21 | 10µM* | -5% | -3% | ?
O=C(CCCOc1ccc(Cl)cc1Cl)N/N=C/c1ccccc1 | ? | -3% | -4% | -20%
COc1ccccc1/C=N\NC(=O)c1c(C)nc2ccc(Cl)cn12 | / | 25% | ? | /
Brc1cccc(-c2n[nH]c(-c3ccccc3)n2)c1 | ? | 8.9µM* | -4% | ?
Fc1ccc(C2c3[nH]c4ccccc4c3CCN2Cc2cccn2-c2ncccn2)cc1 (stereo unspecified) | 24% | -8% | 1% | 4.5µM*
Cc1cc(Cl)ccc1Oc1ccccc1C(=O)CC#N | -16% | 4µM* | 10% | -13%
Cc1nnc(C)c2c(C)n(-c3ccc(Br)cc3)c(C)c12 | / | -19% | 3% | /
CCCC(=O)Nc1ccc2c(c1)C(=O)NC2=O | -6% | 45µM* | -16% | i
SMILES | Vaccinia Venus | AmpC inh no detg | AmpC detergent | Vaccinia mCherry
CCCCCCC[n+]1c(/C=C/c2ccc(N(C)C)cc2)sc2ccccc21 | 29% | / | / | ?
COc1ccc2cc(CNCc3ccccc3Cl)c(N3CCCC(CO)C3)nc2c1 (stereo unspecified) | 8% | / | / | -6%
C/C(=N\NC(=S)NCc1ccccc1)c1ccc2ccccc2c1 | -2% | 25µM* | -1% | i
Cc1ccc(C)c(NC(=O)CSc2nc(N)c(NC(=O)c3cccs3)c(=O)[nH]2)c1 | 4% | 14µM* | -17% | -9%
Cc1ncc2c(c1CNC(=O)CN1CCCC1)CCN(C(=O)c1ccc(F)cc1F)C2 | 13% | / | / | -7%
CC(=O)c1ccc(F)c(-c2cc(C)cc3c2OC(CNC(=O)c2cccnc2)C3)c1 (stereo unspecified) | -14% | / | / | -14%
COc1cc(CNC(=O)c2cnn(-c3ncc4c(n3)-c3ccccc3CC4)c2C)cc(OC)c1OC | -28% | / | / | ?
CC(=Nc1ccc(C)cc1)c1sc2ccccc2c1O | -17% | 7.9µM* | 1% | -9%
O=C(Nc1cccc(S(=O)(=O)N2CCCCC2)c1)c1ccc([N+](=O)[O-])o1 | 10µM* | -31% | -14% | 11µM*
Cc1nc(N)nc(N)c1/C=C/C(C)(C)c1ccc(Cl)cc1 | 3.5µM* | 32% | -6% | ?
Cc1cnc(-n2ncc(C(=O)NCC3COCCO3)c2C2CC2)nc1-c1cccs1 (stereo unspecified) | -8% | / | / | -18%
COC(=O)C/C=C/[C@@H](C)[C@@H](/C=N/OC[C@@H](C)[C@H](OCc1ccccc1)C(C)C)NS(=O)(=O)c1ccc(C)cc1 | / | 28µM* | ? | /
CCC1CN(CCNC(=O)c2ccc3c(c2)OCCO3)Cc2cc(OC)ccc2O1 (stereo unspecified) | 0% | / | / | -9%
O=C(O)CC1(CC(=O)N2CCC(C(=O)O)CC2)CCCC1 | -11% | -53% | 45µM* | i
Cc1ccc(N2/C(=N/c3nc(C)cc(C)n3)NC(=O)CC2C(=O)O)cc1 (stereo unspecified) | 5% | 0% | 3% | i
NCC12CC3CC(C1)CC(c1ccc(Cl)cc1)(C3)C2 | 13µM* | 53% | 0% | ?
CC(=Nc1ccc(C)cc1C)c1sc2ccccc2c1O | -29% | -31% | -6% | -9%
CCC(=O)NC(NC(=S)Nc1cccc2cccnc12)C(Cl)(Cl)Cl (stereo unspecified) | -5% | -34% | ? | -28%
CCN(Cc1ccncc1)Cc1ccc2c(c1)CN(C(=O)c1cccc3c(C)c(C)[nH]c13)CCO2 | 6% | / | / | -3%
O=C(c1cn(C2CCCN(Cc3cccc(Oc4ccccc4)c3)C2)nn1)N1CCCC1 (stereo unspecified) | -17% | / | / | -4%
